Results published in PubChem BioAssay (NCATS).
Records with an inconclusive call do not appear. A call without a number means that no potency is given here. A number with no mark means an inactive call. Calls of active or inactive are those of the source. The call rests on the fitted dose curve; in most records, active means well fitted curve in the direction sought with a large enough effect; inconclusive means small, poorly fitted or top-dose-only effect, or another doubt; inactive means no such curve, though single readings can be large; an effect the other way counts as inactive or inconclusive.

Legend:
[1] = biological target: Rap guanine nucleotide exchange factor 3 (Homo sapiens) (UniProt O95398); experiment: Confirmatory qHTS for antagonist of cAMP-regulated guanine nucleotide exchange factor 3 (EPAC1) (AID 1645880); details: EPAC1 Rap1B-BODIPY-GDP exchange, fluorescence; activity, negative = inhibition: at 115 µM (top of the series); further: nearly all actives have a fitted effect of over 55% in size; further: potency means the concentration at half of the fitted maximal effect
Sequence of Rap guanine nucleotide exchange factor 3 (Homo sapiens) (O95398 whole entry, looked up): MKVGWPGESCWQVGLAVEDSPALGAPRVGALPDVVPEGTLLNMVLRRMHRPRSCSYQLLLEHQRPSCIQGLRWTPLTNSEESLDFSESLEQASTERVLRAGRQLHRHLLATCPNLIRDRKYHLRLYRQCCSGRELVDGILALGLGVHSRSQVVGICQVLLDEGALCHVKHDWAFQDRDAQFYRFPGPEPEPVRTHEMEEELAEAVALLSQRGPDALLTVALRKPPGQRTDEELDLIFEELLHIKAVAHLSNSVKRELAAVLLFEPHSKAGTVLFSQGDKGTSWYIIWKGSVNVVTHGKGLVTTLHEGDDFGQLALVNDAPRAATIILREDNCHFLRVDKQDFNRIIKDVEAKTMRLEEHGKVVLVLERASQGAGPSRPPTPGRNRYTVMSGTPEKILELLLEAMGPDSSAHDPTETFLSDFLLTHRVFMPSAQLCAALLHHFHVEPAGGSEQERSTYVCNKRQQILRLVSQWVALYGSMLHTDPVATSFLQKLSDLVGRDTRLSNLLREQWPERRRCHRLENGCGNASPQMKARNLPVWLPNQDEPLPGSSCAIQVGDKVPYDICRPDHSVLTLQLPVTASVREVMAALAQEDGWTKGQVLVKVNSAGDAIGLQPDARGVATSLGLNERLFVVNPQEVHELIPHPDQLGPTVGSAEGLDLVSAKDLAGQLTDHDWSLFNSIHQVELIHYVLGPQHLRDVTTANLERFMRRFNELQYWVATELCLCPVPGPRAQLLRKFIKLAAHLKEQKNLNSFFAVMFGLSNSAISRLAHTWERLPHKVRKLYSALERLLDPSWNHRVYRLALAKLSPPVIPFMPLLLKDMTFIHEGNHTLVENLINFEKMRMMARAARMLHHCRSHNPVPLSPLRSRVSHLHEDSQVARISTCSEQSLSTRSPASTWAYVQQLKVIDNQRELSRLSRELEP
Procedure, shortened: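 Nucleotide exchange uses 100 nM EPAC1, 250 nM RAP1B-BODIPY-GDP and 50 uM GDP, with compounds in a concentration-titration series. After 5 min at room temperature, fluorescence (480 nm ex/540 nm em) is read every 5 min for 30 min. Data are normalized to control ATA and DMSO.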

[2] = biological target: Rap guanine nucleotide exchange factor 4 (Homo sapiens) (UniProt Q8WZA2); experiment: Confirmatory qHTS for agonist of cAMP-regulated guanine nucleotide exchange factor 4 (EPAC2) (AID 1645884);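 further: nucleotide exchange releases bodipy-GDP from Rap1 and this lowers its fluorescence; nearly all actives have a fitted effect of over 65% in size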; further: potency means the concentration at half of the fitted maximal effect
Sequence of Rap guanine nucleotide exchange factor 4 (Homo sapiens) (Q8WZA2 whole entry, looked up): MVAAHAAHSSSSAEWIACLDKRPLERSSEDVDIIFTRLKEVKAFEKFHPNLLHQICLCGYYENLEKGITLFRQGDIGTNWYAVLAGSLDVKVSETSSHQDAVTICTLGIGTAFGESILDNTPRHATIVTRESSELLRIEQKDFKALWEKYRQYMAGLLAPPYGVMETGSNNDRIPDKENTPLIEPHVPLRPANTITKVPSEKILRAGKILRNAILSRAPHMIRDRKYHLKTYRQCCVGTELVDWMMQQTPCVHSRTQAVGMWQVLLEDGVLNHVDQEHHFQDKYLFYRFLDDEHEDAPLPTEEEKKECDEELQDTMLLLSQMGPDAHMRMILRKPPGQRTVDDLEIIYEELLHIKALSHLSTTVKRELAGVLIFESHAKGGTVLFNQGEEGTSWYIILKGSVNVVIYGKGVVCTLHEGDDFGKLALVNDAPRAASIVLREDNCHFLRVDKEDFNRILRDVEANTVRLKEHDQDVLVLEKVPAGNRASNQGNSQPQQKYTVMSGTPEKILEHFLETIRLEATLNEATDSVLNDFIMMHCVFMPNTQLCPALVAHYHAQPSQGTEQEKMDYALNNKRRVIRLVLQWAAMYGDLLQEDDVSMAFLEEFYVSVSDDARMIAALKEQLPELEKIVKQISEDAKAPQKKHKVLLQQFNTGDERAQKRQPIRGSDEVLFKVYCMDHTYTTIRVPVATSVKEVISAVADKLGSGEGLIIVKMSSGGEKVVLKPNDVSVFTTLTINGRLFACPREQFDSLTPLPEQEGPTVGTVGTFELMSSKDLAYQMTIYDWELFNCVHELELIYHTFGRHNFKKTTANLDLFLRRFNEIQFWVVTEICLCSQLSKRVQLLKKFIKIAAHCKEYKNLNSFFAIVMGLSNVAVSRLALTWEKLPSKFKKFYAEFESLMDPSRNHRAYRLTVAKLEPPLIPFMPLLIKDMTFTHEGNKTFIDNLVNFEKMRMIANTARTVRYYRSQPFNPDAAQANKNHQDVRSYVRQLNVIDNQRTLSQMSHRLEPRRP

[3] = biological target: Rap guanine nucleotide exchange factor 4 (Homo sapiens) (UniProt Q8WZA2); experiment: Confirmatory qHTS for antagonist of cAMP-regulated guanine nucleotide exchange factor 4 (EPAC2) (AID 1645885); further: nearly all actives have a fitted effect of over 25% in size; further: potency means the concentration at half of the fitted maximal effect
[4] = biological target: Rap guanine nucleotide exchange factor 3 (Homo sapiens) (UniProt O95398); experiment: Counterscreen qHTS for antagonist of cAMP-regulated guanine nucleotide exchange factor 3 (EPAC1) (AID 1645888);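 further: fluorescence loss as bound BODIPY-GDP is released from Rap1B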
Procedure, shortened: (§1)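 Rap1B-BODIPY-GDP 250 nM + GDP 50 uM; cpds 7-pt, final 9.74 nM–152 uM (activator mode) or from 7.32 nM upwards (inhibitor mode); RT; FI 480/540 nm at 5 and 30 min, then ± cAMP, reread.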

[5] = biological target: Rap guanine nucleotide exchange factor 3 (Homo sapiens) (UniProt O95398); experiment: Counterscreen qHTS for agonist of cAMP-regulated guanine nucleotide exchange factor 3 (EPAC1) (AID 1645889); further: nearly all actives have a fitted effect of over 40% in size; further: potency means the concentration at half of the fitted maximal effect
Procedure, shortened: as §1

[6] = biological target: Tumor susceptibility gene 101 protein (Homo sapiens) (UniProt Q99816); experiment: qHTS Assay for Iinhibitors of HIV-1 Budding by Blocking the Interaction of PTAP/TSG101: Hit Validation (AID 651600); further: potency means the concentration at half of the fitted maximal effect; nearly all actives have a fitted effect of over 70% in size
Sequence of Tumor susceptibility gene 101 protein (Homo sapiens) (Q99816 whole entry, looked up, the tested form may be a part): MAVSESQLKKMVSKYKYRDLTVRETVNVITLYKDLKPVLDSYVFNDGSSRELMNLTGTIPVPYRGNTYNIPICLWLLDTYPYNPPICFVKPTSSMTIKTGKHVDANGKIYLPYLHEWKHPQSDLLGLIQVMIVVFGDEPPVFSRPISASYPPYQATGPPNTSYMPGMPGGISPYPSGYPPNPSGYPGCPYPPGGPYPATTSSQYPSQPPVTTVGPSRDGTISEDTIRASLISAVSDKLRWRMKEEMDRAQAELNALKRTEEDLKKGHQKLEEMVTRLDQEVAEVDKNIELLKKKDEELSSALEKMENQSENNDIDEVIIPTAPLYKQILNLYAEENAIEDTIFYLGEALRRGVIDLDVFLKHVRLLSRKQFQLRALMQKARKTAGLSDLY
Procedure, shortened: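 Tsg101 binding domain 10 uM + FITC-PTAP peptide 50 nM (final), 10 mM HEPES pH 7.5/0.15 M NaCl/0.01% Tween 20/3 mM EDTA/0.1 mM TCEP; 20 min RT; FP read, FITC filters.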

Row | Structure (SMILES) | Potency [1] | Potency [2] | Potency [3] | Potency [4] | Potency [5] | activation [2] | activity change, negative = inhibition [4] | activation [5] | Potency [6]
1 | CCCN1C(=O)c2cccc3c(N4CCCCC4)ccc(c23)C1=O | inactive | 100 µM (active) | inactive | inactive | 39.8 µM (active) | – | – | – | –
2 | CCOC(=O)C1=C(C)N=c2s/c(=C/c3ccc(OCC(=O)O)c(OC)c3)c(=O)n2C1c1ccc(Cl)cc1 (stereo unspecified) | inactive | inactive | inactive | inactive | inactive | – | – | – | –
3 | Cc1[nH]c2ccccc2c1C(c1ccccc1)c1ccc(Cl)s1 (stereo unspecified) | inactive | inactive | inactive | inactive | inactive | – | – | – | –
4 | Cc1ccc(N2C(=O)c3cccc4c(N)ccc(c34)C2=O)c2cccnc12 | inactive | 112 µM (active) | inactive | inactive | 10 µM (active) | – | – | – | –
5 | N=C1/C(=C/c2coc3ccccc3c2=O)C(=O)N=C2SC(c3ccco3)=NN12 | inactive | inactive | inactive | inactive | 39.8 µM (active) | – | – | – | –
6 | O=c1oc2cc(O)ccc2cc1-c1nc2c(s1)CCc1ccccc1-2 | inactive | 100 µM (active) | inactive | inactive | inactive | – | – | – | –
7 | CCCCCn1nc(-c2ccccc2)c2nc3ccccc3nc21 | inactive | – | inactive | – | – | 2.69% [at 17.1 µM, percent relative to cAMP agonist control] | 19.6% [at 30.8 µM] | 10.8% [at 30.8 µM] | –
8 | O=C(N=c1ccn(-c2nc3ccccc3nc2NS(=O)(=O)c2ccccc2)cc1)c1ccccc1Cl | inactive | 89.1 µM (active) | 75.7 µM (active) | inactive | 79.4 µM (active) | – | – | – | –
9 | O=C(O)c1cccc(-c2ccc(/C=c3/sc4nc5ccccc5n4c3=O)o2)c1 | inactive | inactive | inactive | inactive | inactive | – | – | – | –
10 | N#CC(Sc1ccccn1)c1ccc(Cl)cc1Cl (stereo unspecified) | inactive | inactive | inactive | inactive | inactive | – | – | – | –
11 | O=c1oc2ccc(Cl)cc2nc1/C=C(\O)c1cccs1 | inactive | – | inactive | – | – | 14.5% [at 17.1 µM, percent relative to cAMP agonist control] | 7.64% [at 30.8 µM] | 11.4% [at 30.8 µM] | –
12 | COc1cc(C2CC(=O)Oc3cc(C)cc(C)c32)cc(OC)c1OC (stereo unspecified) | inactive | inactive | 1.51 µM (active) | inactive | inactive | – | – | – | –
13 | O=C(c1ccco1)N1CCN(c2cc(=O)n(C3CCCCC3)c(=O)[nH]2)CC1 | inactive | inactive | inactive | inactive | inactive | – | – | – | –
14 | CN(Cc1cccs1)c1nc(-c2cccnc2)nc2ccccc12 | inactive | – | inactive | – | – | 12.1% [at 17.1 µM, percent relative to cAMP agonist control] | -10.3% [at 30.8 µM] | 51% [at 30.8 µM] | –
15 | O=C(/C=C/c1ccc(N2CCOCC2)cc1)c1ccccc1 | inactive | inactive | inactive | inactive | inactive | – | – | – | –
16 | CCN(CC)C(=O)c1ccc(/C=C/c2c[nH]c3ccccc23)[n+](C)c1 | inactive | – | inactive | – | 15.8 µM (active) | 6.96% [at 17.1 µM, percent relative to cAMP agonist control] | 70% [at 30.8 µM] | – | –
17 | O=C(Cn1ccc(=O)[nH]c1=O)c1ccc([N+](=O)[O-])o1 | inactive | – | inactive | – | – | 15.2% [at 17.1 µM, percent relative to cAMP agonist control] | -11.8% [at 30.8 µM] | 18.6% [at 30.8 µM] | –
18 | N=C1/C(=C\c2coc3ccc(O)cc3c2=O)C(=O)N=C2SC=CN12 | inactive | 112 µM (active) | inactive | inactive | 44.7 µM (active) | – | – | – | –
19 | CC(C)CCn1c(Oc2ccccc2F)nc2c1c(=O)n(C)c(=O)n2C | inactive | inactive | inactive | inactive | inactive | – | – | – | –
20 | CN1/C(=C/C=C(C#N)C#N)C(C)(C)c2ccccc21 | inactive | – | inactive | – | – | -11.9% [at 17.1 µM, percent relative to cAMP agonist control] | 214% [at 30.8 µM] | -347% [at 30.8 µM] | –
21 | CC(=O)NC(c1cccc(F)c1)c1nc(-c2ccccc2)cs1 (stereo unspecified) | inactive | – | inactive | – | – | 10% [at 17.1 µM, percent relative to cAMP agonist control] | -20.8% [at 30.8 µM] | 45.7% [at 30.8 µM] | –
22 | Cc1ccc(-c2csc3ncnc(Nc4ccc(C(=O)O)cc4)c23)cc1 | inactive | inactive | inactive | inactive | inactive | – | – | – | –

Row | Structure (SMILES) | Potency [1] | Potency [2] | Potency [3] | Potency [4] | Potency [5] | activation [2] | activity change, negative = inhibition [4] | activation [5] | Potency [6]
23 | O=C(OCCN1C(=O)c2cccc3c(N4CCOCC4)ccc(c23)C1=O)c1ccccc1Cl | inactive | – | inactive | – | 11.2 µM (active) | 17.6% [at 17.1 µM, percent relative to cAMP agonist control] | 1.86% [at 30.8 µM] | – | –
24 | Cc1ccc(S(=O)(=O)N2CCN(C(=O)c3ccc4c(c3)OCO4)CC2)cc1 | inactive | – | inactive | – | – | 0.378% [at 17.1 µM, percent relative to cAMP agonist control] | -2% [at 30.8 µM] | 24.8% [at 30.8 µM] | –
25 | C(=C(c1ccccc1)c1ccccc1)c1ccccn1 | inactive | inactive | 84.9 µM (active) | inactive | inactive | – | – | – | –
26 | CCN(CC)c1ccc2cc(C=O)c(=O)oc2c1 | inactive | – | inactive | – | 12.6 µM (active) | 6.38% [at 17.1 µM, percent relative to cAMP agonist control] | 96.9% [at 30.8 µM] | – | –
27 | CCC(C)n1c(=N)c(C#N)cc2c(=O)n3ccccc3nc21 (stereo unspecified) | inactive | – | inactive | – | – | -1.22% [at 17.1 µM, percent relative to cAMP agonist control] | -20.2% [at 30.8 µM] | -4.07% [at 30.8 µM] | –
28 | N#C/C(=C\c1ccc(N2CCOCC2)o1)c1nc2ccccc2[nH]1 | inactive | 112 µM (active) | inactive | inactive | 39.8 µM (active) | – | – | – | –
29 | Cc1ccc(N=Cc2sc(O)c3ccccc23)c(C)c1 | inactive | – | inactive | – | – | -3.2% [at 17.1 µM, percent relative to cAMP agonist control] | -0.317% [at 30.8 µM] | 10.3% [at 30.8 µM] | –
30 | O=C1c2cccc3c(N4CCCCC4)ccc(c23)C(=O)N1c1ccc(O)cc1 | inactive | 112 µM (active) | inactive | inactive | inactive | – | – | – | –
31 | O=C(Cc1nc2ccccc2[nH]c1=O)c1ccccc1 | inactive | 100 µM (active) | inactive | inactive | inactive | – | – | – | –
32 | COc1ccc(C)cc1CN1C(=O)c2ccccc2C1=O | inactive | – | inactive | – | – | -0.218% [at 17.1 µM, percent relative to cAMP agonist control] | -7.92% [at 30.8 µM] | 12.1% [at 30.8 µM] | –
33 | COc1ccc(NC2c3ccccc3C(=O)N2c2ccccn2)cc1Cl (stereo unspecified) | inactive | inactive | inactive | inactive | inactive | – | – | – | –
34 | O=C(N/N=C/c1cccnc1)c1cc(-c2ccccc2OCc2ccccc2)n[nH]1 | inactive | 89.1 µM (active) | inactive | inactive | 25.1 µM (active) | – | – | – | –
35 | Cn1cc(/C=C2\SC(=S)N(NC(=O)c3ccccc3Cl)C2=O)c2ccccc21 | inactive | 100 µM (active) | inactive | inactive | 63.1 µM (active) | – | – | – | –
36 | CC1=Nc2ccccc2/C1=C\c1nc(-c2ccccc2)oc1O | inactive | – | inactive | – | – | 7.61% [at 17.1 µM, percent relative to cAMP agonist control] | -10.6% [at 30.8 µM] | 18.1% [at 30.8 µM] | –
37 | COc1ccc(-c2nc(N/N=C(\C)c3ccc(O)cc3)c3ccccc3n2)cc1 | inactive | – | inactive | – | – | -0.683% [at 17.1 µM, percent relative to cAMP agonist control] | 8.99% [at 30.8 µM] | 22.7% [at 30.8 µM] | –
38 | COc1ccc(O)c(C(=O)c2cc(SCC(=O)O)c3nc4sc5c(c4c(=O)n3c2)CCCC5)c1 | 23.9 µM (active) | inactive | inactive | inactive | inactive | – | – | – | –
39 | COc1ccccc1CNc1cc(C)nc2nc(-c3ccc(C)cc3)nn12 | inactive | inactive | inactive | inactive | inactive | – | – | – | –
40 | CCN(CC)c1ccc2cc(-c3nc(-c4ccccc4)no3)c(=O)oc2c1 | inactive | 31.6 µM (active) | 6.01 µM (active) | inactive | 56.2 µM (active) | – | – | – | –
41 | CC(C)(C)CNC(=O)c1cccc2c1C(=O)c1ccc(-c3cc4ccccc4o3)cc1S2(=O)=O | inactive | 79.4 µM (active) | inactive | inactive | inactive | – | – | – | –
42 | O=C1CCNc2ccc(-c3ccccc3)cc21 | inactive | 112 µM (active) | inactive | inactive | 56.2 µM (active) | – | – | – | 8.19 µM (active)
43 | COc1ccc(CN(C(=O)c2cccs2)c2ccccc2)cc1 | inactive | – | inactive | – | – | 16.8% [at 17.1 µM, percent relative to cAMP agonist control] | -5.93% [at 30.8 µM] | 12% [at 30.8 µM] | –
44 | COc1ccc(N=Cc2c(O)n(-c3cccc(C)n3)c(=O)c3ccccc23)c(OC)c1 | inactive | – | inactive | – | – | -25.1% [at 17.1 µM, percent relative to cAMP agonist control] | 31% [at 30.8 µM] | 19.8% [at 30.8 µM] | –
